Laboratory results taken from PubChem BioAssay.
Calls of active or inactive are those of the source.

Assays:
[1] = test system: Human papillomavirus type 1a protein E7 (residues 44-93); test: HPV1a E7 fragment binders on microarrays, primary screen, biochemical, small-molecule microarray, residues 44-93, 635 nm fluorescence (AID 1108); conditions: small-molecule microarray binding, fluorescence 635 nm; higher = more signal;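 note: E7 fragment applied at 1 µg/mL in TBST for 1 h at 4 C; score combines spot fluorescence with its signal to noise ratio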
[2] = modulators of HCV replicon luciferase signal, primary screen, HCV replication inhibitor project, Huh7 cells, luciferase reporter (AID 1109); conditions: 48 h, higher = more signal;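 note: huh7 hepatoma cells harbouring a luciferase neomycin HCV replicon reporter; luciferase luminescence as measure of HCV replicon replication; test concentration not given here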
[3] = target: Left-right determination factor 2 (Homo sapiens) (UniProt O00292); test: LEFTY2 binders on small-molecule microarrays, primary screen, biochemical, small-molecule microarray, 635 nm fluorescence scan (AID 1110); conditions: LEFTY2 binding, higher = more signal
Chain of Left-right determination factor 2 (Homo sapiens) (O00292 whole entry, looked up): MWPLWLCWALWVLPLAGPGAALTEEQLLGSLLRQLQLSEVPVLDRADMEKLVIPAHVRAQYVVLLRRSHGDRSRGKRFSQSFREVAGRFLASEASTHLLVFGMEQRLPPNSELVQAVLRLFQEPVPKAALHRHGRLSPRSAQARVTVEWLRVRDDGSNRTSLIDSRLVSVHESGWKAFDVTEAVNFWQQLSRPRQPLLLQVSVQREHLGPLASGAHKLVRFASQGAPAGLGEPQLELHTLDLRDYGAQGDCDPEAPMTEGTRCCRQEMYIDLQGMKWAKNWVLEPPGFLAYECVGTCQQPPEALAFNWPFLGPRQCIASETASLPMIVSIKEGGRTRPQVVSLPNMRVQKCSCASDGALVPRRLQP

[4] = target: Calmodulin-1 (Homo sapiens) (UniProt P0DP23); test: CALM1 binders on microarrays, EGTA buffer, profiling panel, biochemical, small-molecule microarray, Cy5-labelled CALM1 (AID 1111); conditions: Cy5-CALM1 binding fluorescence, higher = more signal;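 note: labelled calmodulin applied in Tris saline Tween buffer holding calcium plus EGTA and DTT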
[5] = target: Calmodulin-1 (Homo sapiens) (UniProt P0DP23); test: calcium-bound CALM1 binders on microarrays, profiling panel, artefact control for SMM control-protein annotation, biochemical, small-molecule microarray, Cy5-labelled CALM1, plus calcium (AID 1112); conditions: Cy5-CALM1 binding fluorescence, higher = more signal;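 note: score merges spot fluorescence with signal to noise from triplicate slides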
[6] = small-molecule microarray binders of probe aWnt5a, primary screen, biochemical, biotinylated probe, 635/667 nm fluorescence (AID 1113); conditions: higher = more signal;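 note: score merges 667 nm fluorescence intensity with signal-to-noise per printed feature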
[7] = small-molecule microarray binders of probe aShh, primary screen, biochemical, biotinylated probe, 635/667 nm fluorescence (AID 1114); conditions: higher = more signal;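 note: probe is biotin-labelled aShh protein from a stem cell growth factor screen; measures binding of labelled protein to compounds printed on the slide; score merges feature fluorescence at 667 nm with signal-to-noise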
[8] = small-molecule microarray binders of probe aNog, primary screen, biochemical, biotinylated probe, 635/667 nm fluorescence (AID 1115); conditions: higher = more signal;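 note: probe is biotinylated aNog protein used at 0.15 µg/mL for 1 h at 4 C; z-score combines 667 nm fluorescence of each spot with its signal to noise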
[9] = target: Torsin-1A-interacting protein 1 (Homo sapiens) (UniProt Q5JTV8); test: LAP1 binders from COS7 cell lysate, primary screen, small-molecule microarray, 635/667 nm fluorescence (AID 1116); conditions: COS7-hLAP1 lysate binding, 635 nm fluorescence, higher = more signal
Chain of Torsin-1A-interacting protein 1 (Homo sapiens) (Q5JTV8 whole entry, looked up): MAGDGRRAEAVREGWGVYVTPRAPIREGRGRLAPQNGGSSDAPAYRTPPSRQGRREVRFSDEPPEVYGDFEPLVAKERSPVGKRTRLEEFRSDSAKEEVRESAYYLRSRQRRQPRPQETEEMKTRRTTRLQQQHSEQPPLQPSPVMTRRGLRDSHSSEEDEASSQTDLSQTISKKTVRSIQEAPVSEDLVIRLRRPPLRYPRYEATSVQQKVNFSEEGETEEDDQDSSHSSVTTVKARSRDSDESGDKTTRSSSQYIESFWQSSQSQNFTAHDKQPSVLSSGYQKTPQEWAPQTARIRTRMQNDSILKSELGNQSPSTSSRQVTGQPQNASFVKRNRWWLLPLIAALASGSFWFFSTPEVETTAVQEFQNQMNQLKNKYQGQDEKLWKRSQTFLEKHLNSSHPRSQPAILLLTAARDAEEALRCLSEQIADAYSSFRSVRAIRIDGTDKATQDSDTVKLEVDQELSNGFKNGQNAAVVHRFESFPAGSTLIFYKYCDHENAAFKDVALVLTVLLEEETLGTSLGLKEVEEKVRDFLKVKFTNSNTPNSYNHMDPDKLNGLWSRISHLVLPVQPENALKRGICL

[10] = target: Alpha-bungarotoxin (Bungarus multicinctus) (UniProt P60615); test: alpha-bungarotoxin binders on microarray, profiling panel, artefact control for SMM control protein annotation, biochemical, small-molecule microarray, Alexa647 label, 635/667 nm fluorescence (AID 1117); conditions: alpha-BTX-A647 binding fluorescence, higher = more signal
Chain of Alpha-bungarotoxin (Bungarus multicinctus) (P60615 whole entry, looked up): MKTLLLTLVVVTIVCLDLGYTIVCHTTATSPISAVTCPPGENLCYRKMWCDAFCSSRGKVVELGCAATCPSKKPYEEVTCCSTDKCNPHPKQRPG

[11] = target: Albumin (Bos taurus) (UniProt P02769); test: bovine serum albumin binders on microarray, profiling panel, artefact control for SMM control protein annotation, biochemical, small-molecule microarray, Alexa647 label, 635/667 nm fluorescence (AID 1118); conditions: BSA-A647 binding, fluorescence 635 nm, higher = more signal;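 note: score merges 667 nm emission intensity and signal-to-noise per printed compound spot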
Chain of Albumin (Bos taurus) (P02769 whole entry, looked up): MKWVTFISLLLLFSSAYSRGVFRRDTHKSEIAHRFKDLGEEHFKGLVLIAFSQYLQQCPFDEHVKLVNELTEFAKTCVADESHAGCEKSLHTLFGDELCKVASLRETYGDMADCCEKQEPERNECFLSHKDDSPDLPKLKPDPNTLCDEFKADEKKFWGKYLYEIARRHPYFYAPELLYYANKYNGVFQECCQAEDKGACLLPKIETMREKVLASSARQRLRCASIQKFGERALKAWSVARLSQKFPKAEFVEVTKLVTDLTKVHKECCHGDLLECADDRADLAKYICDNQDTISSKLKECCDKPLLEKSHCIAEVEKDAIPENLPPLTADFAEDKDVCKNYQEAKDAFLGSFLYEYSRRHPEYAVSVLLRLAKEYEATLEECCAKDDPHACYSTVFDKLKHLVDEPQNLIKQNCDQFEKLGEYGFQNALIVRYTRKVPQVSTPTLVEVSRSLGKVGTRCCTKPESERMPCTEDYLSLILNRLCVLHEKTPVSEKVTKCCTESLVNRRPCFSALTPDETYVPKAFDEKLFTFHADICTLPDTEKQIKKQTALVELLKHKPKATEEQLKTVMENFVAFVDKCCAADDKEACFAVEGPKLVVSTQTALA

[12] = small-molecule microarray binders of probe aXIP, primary screen, biochemical, NeuroSMM set, 635/667 nm fluorescence (AID 1119); conditions: higher = more signal, called active from +8 up or from −8 down;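 note: probe is the protein aXip251-270 applied at 1 µg/mL to compound-printed slides; binding of probe to printed compounds measured as 667 nm fluorescence plus signal to noise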
[13] = small-molecule binders of probe aNOTCH3, primary screen, biochemical, small-molecule microarray, 635/667 nm fluorescence (AID 1120); conditions: higher = more signal;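 note: probe is a biotin-tagged antibody raised against NOTCH3 rather than NOTCH3 protein; score merges spot fluorescence near 667 nm with spot signal to noise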
[14] = small-molecule binders of probe aNOTCH2, primary screen, biochemical, small-molecule microarray, 635/667 nm fluorescence (AID 1121); conditions: higher = more signal;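 note: score merges feature fluorescence read at 667 nm with its signal to noise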
[15] = target: Carbonic anhydrase 2 (Homo sapiens) (UniProt P00918); test: CAII small-molecule binders, profiling panel, biochemical, small-molecule microarray, Alexa647-labelled CAII (AID 1122); conditions: CAII-A647 binding fluorescence, higher = more signal
[16] = COS7 lysate on small-molecule microarray, probe aHis, 635 nm (AID 1123); conditions: COS7 cell lysate, fluorescence, higher = more signal;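 note: z-score combines 667nm fluorescence intensity with signal-to-noise per printed compound spot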
[17] = compound binding in COS7 lysate, probe aLAP1, primary screen, cell lysate, small-molecule microarray (AID 1124); conditions: probe aLAP1, fluorescence, higher = more signal;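 note: lysate comes from COS7 cells expressing LAP1 and is applied at 0.3 µg/mL; score merges spot fluorescence near 667 nm with signal-to-noise over triplicate slides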
[18] = test system: Sam68 (KHDRBS1); test: Sam68 small-molecule binders, primary screen, biochemical, small-molecule microarray, 635 nm fluorescence (AID 1125); conditions: small-molecule microarray binding, higher = more signal;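 note: score merges 667 nm channel intensity with signal to noise over triplicate slides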
[19] = test system: Chordin-like protein 2 (CHRDL2); test: CHRDL2 small-molecule binders, primary screen, biochemical, small-molecule microarray, 635 nm fluorescence (AID 1126); conditions: small-molecule microarray binding, fluorescence 635 nm; higher = more signal;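 note: printed compound slides probed with Chrdl2 protein at 4 µg/mL for 1 h at 4 C; score merges 667 nm emission intensity with signal to noise over three replicate slides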
[20] = target: Concanavalin-A (Canavalia ensiformis) (UniProt P02866); test: ConA small-molecule binders, primary screen, artefact control for SMM control protein annotation, biochemical, small-molecule microarray, Alexa647 label, 635 nm (AID 1127); conditions: ConA-A647 binding fluorescence, higher = more signal;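 note: z combines 667 nm emission intensity with signal-to-noise across three replicate slides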
Chain of Concanavalin-A (Canavalia ensiformis) (P02866 whole entry, looked up): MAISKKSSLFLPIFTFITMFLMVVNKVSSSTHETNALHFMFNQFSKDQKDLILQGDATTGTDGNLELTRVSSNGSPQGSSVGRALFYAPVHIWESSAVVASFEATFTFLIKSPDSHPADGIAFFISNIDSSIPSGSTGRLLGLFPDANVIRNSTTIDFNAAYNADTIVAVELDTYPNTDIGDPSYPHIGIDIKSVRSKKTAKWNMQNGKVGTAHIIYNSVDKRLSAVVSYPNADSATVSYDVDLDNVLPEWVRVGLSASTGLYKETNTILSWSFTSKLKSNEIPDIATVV

SMILES | composite z-score [1] | z-score [2] | composite z-score [3] | composite z-score [4] | composite z-score [5] | composite z-score [6] | composite z-score [7] | composite z-score [8] | composite z-score [9] | composite z-score [10] | composite z-score [11] | composite Z-score [12] | composite z-score [13] | composite z-score [14] | composite z-score [15] | composite z-score [16] | composite z-score [17] | composite z-score [18] | composite z-score [19] | composite z-score [20]
O=C1C[C@@H](O)[C@@H](O)[C@@H]2[C@@H]3C(=O)N(Cc4ccc5c(c4)OCO5)C(=O)[C@@H]3CC[C@H]12 | 0.508 | -0.194 | 0.632 | -0.0373 | -0.646 | -0.208 | 0.0121 | -0.0502 | 0.346 | -0.109 | 0.272 | 0.0723 (inactive) | -0.16 | -0.186 | -0.126 | -0.254 | -0.225 | 0.416 | 0.356 | 0.717
CC(C)=CCCC(C)=CCON=C1C[C@@H](O)[C@@H](O)[C@@H]2[C@@H]3C(=O)N(C4CCCCC4)C(=O)[C@@H]3CC[C@@H]12 | 0.0997 | -0.471 | 0.464 | -0.403 | -1.15 | -0.128 | -0.209 | -0.261 | 0.259 | -0.0585 | 0.0108 | 0.244 (inactive) | -0.0048 | -0.13 | 0.276 | -0.112 | 0.0694 | 0.493 | 1.01 | 0.124
CC(C)=CCCC(C)=CCON=C1C[C@@H](O)[C@@H](O)[C@@H]2[C@@H]3C(=O)N(c4ccc(F)cc4F)C(=O)[C@@H]3CC[C@@H]12 | 0.15 | -1.08 | 0.821 | -0.343 | 0.0144 | -0.169 | -0.0553 | -0.374 | 1 | 0.703 | 0.572 | 0.262 (inactive) | 0.0459 | -0.14 | 0.29 | -0.217 | 0.233 | 0.51 | 1.38 | 0.339
CO[C@H]1COC(=O)[C@@H](C)COC(=O)[C@H](COCc2ccccc2)NC(=O)CC=C[C@H]1C | -1.39 | -0.292 | 1.23 | -3.3 | -3.53 | -0.247 | 0.0062 | 0.0139 | -0.526 | -0.445 | -1.04 | 2.09 (inactive) | -0.0077 | -0.135 | -0.551 | -1.73 | -0.81 | -1.17 | 1.22 | -3.77
CO[C@@H]1COC(=O)[C@@H]2CCCN2C(=O)[C@@H](C)COC(=O)CC=C[C@H]1C | 1.04 | -0.913 | 0.861 | -0.149 | -0.439 | -0.147 | 0.284 | 0.0453 | 0.378 | 0.234 | 0.0417 | -0.235 (inactive) | -0.0362 | -0.14 | 0.299 | 0.148 | 0.0496 | 1.2 | 0.695 | 0.325
